rCAG RNA binder = binders of r(CAG) RNA repeats, primary screen, biochemical, fluorescence | inhibition, % at 3 µM | r(CAG) RNA repeat, TO-PRO-1 dye displacement fluorescence | 370,000 compounds, 1.3% hits;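 active = inhibition above the plate cutoff, the mean of all test compounds on that plate plus 3 SD, cut at about 35% in these data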;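 also: 0% = DMSO alone and 100% = 100 µM mitoxantrone as full dye displacement; higher means more dye released from RNA so lower well fluorescence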
ALR H2O2 inh = inhibitors of human ALR sulfhydryl oxidase, primary screen, biochemical, H2O2 detection, HRP-luminol luminescence, single point | purified ALR, DTT oxidation | 290,000 compounds, 3.8% hits | FAD-linked sulfhydryl oxidase ALR (Homo sapiens), P55789 | inhibition, % (test concentration not listed);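 active = mean replicate inhibition above about 79%, with every replicate also reaching it, limit read from the data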
Target sequence (P55789 whole entry, looked up): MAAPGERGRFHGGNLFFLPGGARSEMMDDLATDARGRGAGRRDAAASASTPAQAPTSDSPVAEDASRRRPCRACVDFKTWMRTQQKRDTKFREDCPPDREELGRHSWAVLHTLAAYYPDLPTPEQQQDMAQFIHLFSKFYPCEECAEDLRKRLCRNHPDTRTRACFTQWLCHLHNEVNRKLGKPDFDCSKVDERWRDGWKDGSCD
ABHD5 PLIN5 PPI = ABHD5-PLIN5 interaction inhibitors, primary screen, cell lysate, split luciferase complementation, luminescence; Perilipin-5 (Homo sapiens) + 1-acylglycerol-3-phosphate O-acyltransferase ABHD5 (Homo …; Split G. princeps luciferase complementation, 4 h; inhibition, % at 4 µM; 360,000 compounds, 0.78% hits; AID 602281, 2012;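 active = inhibition above the mean inhibition across every tested compound plus 3 SD, cut at about 22% in these data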;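 also: 0% = DMSO only wells and the 100% control is not disclosed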
Rtt109 Vps75 = inhibitors of C. albicans Rtt109/Vps75 HAT, primary screen, biochemical, ThioGlo CoA-SH fluorescence, plate reader. Histone acetyltransferase RTT109 (Candida albicans (strain SC5314 / ATCC MYA-2876)), …. purified Rtt109/Vps75, 4 h. inhibition, % at 34.9 µM. 330,000 compounds, 0.16% hits. AID 540336, 2011;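 active = inhibition of at least 50% in every replicate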
Target sequence (Q5AAJ8 whole entry, looked up): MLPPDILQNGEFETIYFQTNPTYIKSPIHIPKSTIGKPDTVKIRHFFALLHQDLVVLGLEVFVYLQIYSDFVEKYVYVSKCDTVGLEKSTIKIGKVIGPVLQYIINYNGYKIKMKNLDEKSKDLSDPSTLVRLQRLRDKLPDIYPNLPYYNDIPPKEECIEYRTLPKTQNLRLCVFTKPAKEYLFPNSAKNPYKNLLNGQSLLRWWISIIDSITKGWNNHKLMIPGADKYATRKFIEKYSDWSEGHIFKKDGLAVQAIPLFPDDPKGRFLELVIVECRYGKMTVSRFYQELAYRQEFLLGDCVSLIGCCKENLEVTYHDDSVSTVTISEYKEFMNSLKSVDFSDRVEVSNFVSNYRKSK
LANA-H2A inh = blockers of LANA interaction with H2A/H2B – biochemical, FP readout, HTS, primary screen. 320,000 compounds, 0.6% hits. cell-free LANA-H2A/H2B peptide, fluorescence polarization. inhibition, % (test concentration not listed); in the data active = inhibition mostly above about 10%, no sharp cut-off; inactive = mostly below about 6.7%
PRMT1 inh = PRMT1 methyltransferase inhibitors, primary screen, biochemical, fluorescence polarization | 370,000 compounds, 1.3% hits | Protein arginine N-methyltransferase 1 (Homo sapiens), Q99873 | recombinant PRMT1, activity-based probe fluorescence polarization | inhibition, % at 2.79 µM | AID 652257, 2013;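 active = inhibition above about 21% made by adding two undisclosed values, limit read from the data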
* marks the source's active call; other numbers are inactive results; ? = inconclusive; . = not tested or not shown; + = active, no number. Rows were chosen to be rich in hits. Some 5.9% of all compounds tested hit in one or more screens of this group.

SMILES	rCAG RNA binder	ALR H2O2 inh	ABHD5 PLIN5 PPI	Rtt109 Vps75	LANA-H2A inh	PRMT1 inh
COc1ccccc1N1CCN(/N=C/c2cc(OC)c(O)c(OC)c2)CC1	-6	99*	-5	6	0	2
CCCCn1c(SCC(=O)Nc2sc3c(c2C(N)=O)CCC3)nnc1-c1ccccc1	2	64	22*	?	5	4
CC(=O)Oc1cccc2c1C(=O)C1CC=CC(OC(C)=O)C1C2=O (stereo not given)	4	.	-12	-17	.	56*
CCN(CC)c1ccc(NC(=O)c2ccc(Br)o2)c(C)c1	-6	99*	-4	3	-2	2
CCOc1cc(/C=N/n2c(C)nnc2C)ccc1O	2	94*	-2	0	-5	-2
CCOC(=O)C1CCN(c2ccc([N+](=O)[O-])c(C(C)=O)c2)CC1	-5	1	8	115*	-4	4
Cc1ccccc1OCC(=O)N/N=C/c1ccncc1	-1	-2	23*	1	1	2
CN(CC(=O)NCCN1CCN(c2ccccc2)CC1)S(=O)(=O)c1ccc2c(c1)CCC(=O)N2	7	98*	-4	-4	3	2
CN(C)c1ccc(NC(=O)COC(=O)c2cc(=O)c3ccccc3o2)cc1	3	99*	-10	6	2	4
Fc1ccccc1N1CCN(c2nnnn2-c2ccccc2)CC1	0	-3	15	9	-2	4
COc1ccc(C(C2C(=O)CC(C)(C)CC2=O)C2C(=O)CC(C)(C)CC2=O)cc1CO	-1	96*	15	2	8	6
COc1cccc(CNc2ccc(N3CCCCC3)cc2)c1OC	6	96*	-17	-6	2	2
Cc1ccc(NC(=O)CSCC(=O)NC2(C)CCS(=O)(=O)C2)cc1 (stereo not given)	3	99*	5	2	3	2
COc1cccc(C(=O)Nc2ccc(C(=O)NCC3COc4ccccc4O3)cc2)c1 (stereo not given)	6	.	.	.	.	4
Cc1ccccc1-c1nc(CN2CCC(C(=O)NCCN3CCOCC3)CC2)c(C)o1	-10	-5	-12	5	-1	-2
O=c1[nH]c(/C=C\c2ccc(O)c(O)c2)nc(O)c1[N+](=O)[O-]	1	99*	8	2	-1	4
CCc1ccc(-c2nc(CS(=O)CC(=O)NC3CCCCCC3)c(C)o2)cc1 (stereo not given)	2	99*	-11	-1	0	15
COC(=O)c1cc(NC(=O)c2cc3ccccc3o2)cc(C(=O)OC)c1	-1	0	-1	-10	16*	0
Cn1nnc2c[n+](CC(=O)c3ccc(Cl)cc3)cc(Br)c21	8	91*	-2	.	-1	16
Cc1cc(C)c(C(=O)N2CCCC(Nc3ccc(C)c(C)c3)C2)o1 (stereo not given)	-6	99*	-9	-6	-2	-2
Cc1ccc(CNC(=O)CS(=O)CC(=O)O)cc1 (stereo not given)	0	-6	2	-11	1	2
COc1cccc2sc3cc(NCc4ccc(C)o4)ccc3c(=O)c12	12	0	8	-78	2	3
Cc1cccc(N2C(=O)CN(Cc3cccs3)C2=S)c1	1	-3	3	0	+	0
COc1ccc(C(=O)COC(=O)C(CCSC)NS(=O)(=O)c2ccc(Cl)cc2)cc1 (stereo not given)	1	9	4	-2	176*	-1
COC(=O)[C@]12CCCCC=C1N(Cc1ccccc1)C(=O)[C@H](CC(=O)N1CCCCC1)C2	0	.	-1	.	.	3
SMILES	rCAG RNA binder	ALR H2O2 inh	ABHD5 PLIN5 PPI	Rtt109 Vps75	LANA-H2A inh	PRMT1 inh
CCOC(=O)[C@@]12CCCC3=C1N(CCC3)C(=O)[C@H]2CC(=O)NCc1cccc2ccccc12	2	.	.	.	.	-3
Cc1nn(-c2ccccc2)c(-c2ccccc2[N+](=O)[O-])c1CC#N	-1	.	3	.	.	-1
COCCCn1c2nc3ccccc3nc2c2c(=O)n(Cc3ccc(Cl)cc3)cnc21	-2	-3	-2	6	-1	-1
CCCOc1ccc(C(=O)ON=C2CCN(C)CC2)cc1	-6	-9	3	25	31*	2
COc1ccc(N2CCN(C(=O)C3CCN(S(=O)(=O)c4ccc5c(c4)CC(C)N5C(=O)C4CC4)CC3)CC2)cc1 (stereo not given)	-5	.	.	.	.	-3
CNC(=O)C[C@H]1C(=O)N(C2CCCCC2)C[C@@H]1c1ccc(Br)cc1	3	.	4	.	.	6
CC(=O)N1CCN(C(=O)CSc2nc3cccnc3n2C)CC1	2	.	.	.	.	-1
CC(C)(C)NC(=O)NC(=O)CN1CCN(c2ccc(O)cc2)CC1	3	94*	8	-1	3	13
CCCCCc1cc(=O)oc2c(C(CCN(CC)CC)c3ccc(OC)cc3)c(OC)cc(OC)c12 (stereo not given)	2	-82	12	25	-1	-1
COCCNC(=O)C1CCCN(C(=O)c2ccc(C(F)(F)F)nc2C)CC1 (stereo not given)	1	.	3	.	.	1
O=C(COc1ccccc1Cl)NC(=S)Nc1cccc(NC(=O)c2ccccc2Cl)c1	-2	-3	3	-1	-4	-2
Cc1ccc(-c2nnc3n2N=C(c2ccc(-c4ccccc4)cc2)CS3)cc1	10	.	.	.	.	5
CCCn1c(N)c(N(CCOC)C(=O)COC(=O)CSc2cc(C)c3ccccc3n2)c(=O)[nH]c1=O	-4	-2	3	7	-5	-2
CCN(CC)c1ccc(N=Cc2ccc([N+](=O)[O-])o2)cc1	20	.	7	-7	6	41*
CCNc1ccc(S(=O)(=O)N(C)C)cc1NCC(=O)Nc1c(F)cccc1F	-1	.	7	11	.	2
CCN(CC)c1ccc(NC(=S)NCC2CCCO2)cc1 (stereo not given)	-7	100*	-5	-3	-6	-1
CSc1nc(SCC(=O)NC(c2ccccc2)c2ccccc2)c2c3c(sc2n1)CN(C)CC3	8	93*	11	-10	-1	6
COc1ccc(C2NC(=O)c3sc(=S)n(-c4ccccc4)c3N2)cc1 (stereo not given)	5	64	-15	0	-6	1
CCCNC(=O)C1(C)CCN1C(=O)c1cc(C)n(C)n1 (stereo not given)	0	.	-3	.	.	-4
O=C(Nc1ccc(F)cc1F)Nc1ccc(F)cc1F	2	-1	-11	12	-2	-5
Cc1ccc(NC2=C(Cl)C(=O)OC2OC(=O)c2ccco2)c(C)c1 (stereo not given)	-1	99*	7	3	-1	3
